PubChem BioAssay (EPA / NIEHS)
Values joined by “and” are separate entries in the source; they are usually repeats but may differ in a detail not shown here. Identical values can stand only once. Some compounds were tested as several samples or in several runs, with calls that do not always agree. Active and inactive are the calls of the source. The calls were made as follows: active = hit-call score of the fitted dose curve at least 0.9, where 1 is the maximum; inactive = score below 0.9.

Experiments:
[1] = read-out: Low-density lipoprotein receptor (LDLR), LDLR (gene 3949); test: BSK_CASM3C_LDLR: BioMAP Diversity Plus: CASM3C Assay for Low-density lipoprotein receptor (LDLR) Biomarker Activity (AID 2283045); settings: primary human coronary artery smooth muscle cells; actives raise or lower the signal;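 also: LDLR protein level on the cell surface quantified by ELISA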
[2] = read-out: Monocyte Chemoattractant Protein-1 (MCP1), CCL2 (gene 6347); test: BSK_CASM3C_MCP1: BioMAP Diversity Plus: CASM3C Assay for Monocyte Chemoattractant Protein-1 (MCP1) Biomarker Activity (AID 2283046); settings: primary human coronary artery smooth muscle cells; actives raise or lower the signal;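 also: MCP-1 level quantified by ELISA 24 h after dosing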
[3] = BSK_CASM3C_Proliferation: Cell Proliferation Assessment in the BioMAP Diversity Plus: CASM3C Assay (AID 2283047); settings: primary human coronary artery smooth muscle cells;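 also: sulforhodamine B total protein stain as relative cell number at 560 nm; sub-confluent cells exposed 48 h before staining; fitted both ways against DMSO so gain or loss of cell number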
[4] = read-out: Monokine induced gamma interferon (MIG), CXCL9 (gene 4283); test: BSK_CASM3C_MIG: BioMAP Diversity Plus: CASM3C Assay for Monokine induced gamma interferon (MIG) Biomarker Activity (AID 2283048); settings: primary human coronary artery smooth muscle cells; actives raise or lower the signal;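 also: MIG protein level measured by ELISA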
[5] = read-out: serum amyloid A (SAA), SAA1 (gene 6288); test: BSK_CASM3C_SAA: BioMAP Diversity Plus: CASM3C Assay for serum amyloid A (SAA) Biomarker Activity (AID 2283049); settings: primary human coronary artery smooth muscle cells; actives raise or lower the signal;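 also: SAA protein level quantified by ELISA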
[6] = BSK_CASM3C_SRB: Viability Assessment in the BioMAP Diversity Plus: CASM3C Assay (AID 2283050); settings: primary human coronary artery smooth muscle cells;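 also: total protein by SRB staining as cytotoxicity measure in parallel cultures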
[7] = read-out: Thrombomodulin, THBD (gene 7056); test: BSK_CASM3C_Thrombomodulin: BioMAP Diversity Plus: CASM3C Assay for Thrombomodulin Biomarker Activity (AID 2283051); settings: primary human coronary artery smooth muscle cells; actives raise or lower the signal;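 also: thrombomodulin protein level measured by ELISA 24 h after dosing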
[8] = read-out: Tissue Factor, F3 (gene 2152); test: BSK_CASM3C_TissueFactor: BioMAP Diversity Plus: CASM3C Assay for Tissue Factor Biomarker Activity (AID 2283052); settings: primary human coronary artery smooth muscle cells; actives raise or lower the signal;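 also: cell surface tissue factor protein level read by ELISA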
[9] = read-out: Interferon-gamma inducible Protein 10 (IP10), CXCL10 (gene 3627); test: BSK_hDFCGF_IP10: BioMAP Diversity Plus: hDFCGF Assay for Interferon-gamma inducible Protein 10 (IP10) Biomarker Activity (AID 2283053); settings: primary human foreskin fibroblasts; actives raise or lower the signal
How it was run: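 Human foreskin fibroblast primary cells (hDFCGF system) were dosed with chemical and assayed at 24 h; IP-10 measured by ELISA. Activity fitted bidirectionally relative to DMSO negative control as baseline.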

[10] = read-out: Urokinase-type plasminogen activator receptor (uPAR), PLAUR (gene 5329); test: BSK_CASM3C_uPAR: BioMAP Diversity Plus: CASM3C Assay for Urokinase-type plasminogen activator receptor (uPAR) Biomarker Activity (AID 2283054); settings: primary human coronary artery smooth muscle cells; actives raise or lower the signal;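 also: cell-surface uPAR protein level quantified by ELISA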
[11] = read-out: Vascular cell adhesion molecule 1 (VCAM1), VCAM1 (gene 7412); test: BSK_CASM3C_VCAM1: BioMAP Diversity Plus: CASM3C Assay for Vascular cell adhesion molecule 1 (VCAM1) Biomarker Activity (AID 2283055); settings: primary human coronary artery smooth muscle cells; actives raise or lower the signal;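 also: VCAM-1 protein level quantified by ELISA on the cells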
[12] = read-out: Collagen III, COL3A1 (gene 1281); test: BSK_hDFCGF_CollagenIII: BioMAP Diversity Plus: hDFCGF Assay for Collagen III Biomarker Activity (AID 2283056); settings: primary human foreskin fibroblasts; actives raise or lower the signal
How it was run: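 Human foreskin primary fibroblasts were exposed to test chemicals for 24 h, after which collagen III was quantified by ELISA. Activity was fitted bidirectionally against DMSO as negative control and baseline.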

[13] = read-out: Epidermal growth factor receptor (EGFR), EGFR (gene 1956); test: BSK_hDFCGF_EGFR: BioMAP Diversity Plus: hDFCGF Assay for Epidermal growth factor receptor (EGFR) Biomarker Activity (AID 2283057); settings: primary human foreskin fibroblasts; actives raise or lower the signal
How it was run: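 Primary human foreskin fibroblasts were exposed to compound for 24 h, after which cell-surface EGFR was quantified by ELISA. Activity was fitted bidirectionally against the DMSO negative control as baseline.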

[14] = read-out: Interleukin-8 (IL8), CXCL8 (gene 3576); test: BSK_hDFCGF_IL8: BioMAP Diversity Plus: hDFCGF Assay for Interleukin-8 (IL8) Biomarker Activity (AID 2283058); settings: primary human foreskin fibroblasts; actives raise or lower the signal
How it was run: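 hDFCGF human dermal fibroblasts; 24 h chemical exposure; IL-8 by ELISA; bidirectional curve fit vs DMSO baseline; gain or loss of signal scored.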

[15] = BSK_hDFCGF_Proliferation: Cell Proliferation Assessment in the BioMAP Diversity Plus: hDFCGF Assay (AID 2283059); settings: primary human foreskin fibroblasts;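 also: curves fitted for both rise and fall of signal versus DMSO baseline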
How it was run: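 This proliferation readout used SRB total-protein staining of human foreskin fibroblasts […], normalized to DMSO with bidirectional curve fitting.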

[16] = read-out: Macrophage colony-stimulating factor (MCSF), CSF1 (gene 1435); test: BSK_hDFCGF_MCSF: BioMAP Diversity Plus: hDFCGF Assay for Macrophage colony-stimulating factor (MCSF) Biomarker Activity (AID 2283060); settings: primary human foreskin fibroblasts; actives raise or lower the signal
How it was run: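 Human foreskin primary fibroblasts were treated with test chemical for 24 h, and M-CSF was then measured by ELISA. Data were fitted bidirectionally against DMSO as the negative control and activity baseline.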

[17] = BSK_hDFCGF_SRB: Viability Assessment in the BioMAP Diversity Plus: hDFCGF Assay (AID 2283061); settings: primary human foreskin fibroblasts;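 also: cells exposed to compound for 24 h before the read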
How it was run: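 Human foreskin primary fibroblasts were treated with compound and assessed 24 h after dosing. Total protein was measured by sulforhodamine B staining (0.1% SRB after 10% TCA fixation, 560 nm read) as a cytotoxicity marker, with bidirectional fitting against DMSO baseline.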

[18] = read-out: TIMP metallopeptidase inhibitor 1 (TIMP1), TIMP1 (gene 7076); test: BSK_hDFCGF_TIMP1: BioMAP Diversity Plus: hDFCGF Assay for TIMP metallopeptidase inhibitor 1 (TIMP1) Biomarker Activity (AID 2283062); settings: primary human foreskin fibroblasts; actives raise or lower the signal
How it was run: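 Primary human foreskin fibroblasts in the hDFCGF system were dosed with compound for 24 h, then TIMP-1 was measured by ELISA. Activity was fitted bidirectionally relative to DMSO control; parallel SRB staining assessed cytotoxicity.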

[19] = read-out: Monokine induced gamma interferon (MIG), CXCL9 (gene 4283); test: BSK_hDFCGF_MIG: BioMAP Diversity Plus: hDFCGF Assay for Monokine induced gamma interferon (MIG) Biomarker Activity (AID 2283063); settings: primary human foreskin fibroblasts; actives raise or lower the signal
How it was run: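 ELISA read-out of MIG from primary human dermal fibroblasts 24 h post-dosing. Gain or loss of signal fitted bidirectionally, DMSO as baseline.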

[20] = read-out: Matrix Metallopeptidase 1 (MMP1), MMP1 (gene 4312); test: BSK_hDFCGF_MMP1: BioMAP Diversity Plus: hDFCGF Assay for Matrix Metallopeptidase 1 (MMP1) Biomarker Activity (AID 2283064); settings: primary human foreskin fibroblasts; actives raise or lower the signal
How it was run: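 Primary human foreskin fibroblasts in the hDFCGF system were dosed with test chemical, and MMP1 was measured by ELISA 24 h later. Values come from bidirectional curve fitting against the DMSO baseline.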

Measured: AC50

Oc1ccc(-c2ccccc2)cc1
active: [1] 3.97 µM | [3] 6 µM | [6] 3.97 µM | [8] 20 µM
inactive: [2] | [4] | [5] | [7] | [9] | [10] | [11] | [12] | [13] | [14] | [15] | [16] | [17] | [18] | [19] | [20]

O=C(O)CCC(F)(C(F)(F)F)C(F)(F)F
inactive: [1] | [2] | [3] | [4] | [5] | [6] | [7] | [8] | [9] | [10] | [11] | [12] | [13] | [14] | [15] | [16] | [17] | [18] | [19] | [20]
active: [5] 17.9 µM | [9] 1.93 µM | [11] 0.25 µM | [16] 5.95 µM

O=[N+]([O-])c1ccc2c3c(cccc13)CC2
active: [15] 27.7 µM | [16] 10.6 µM
inactive: [1] | [2] | [3] | [4] | [5] | [6] | [7] | [8] | [9] | [10] | [11] | [12] | [13] | [14] | [17] | [18] | [19] | [20]

CC(=O)OC(c1ccccc1)C(Cl)(Cl)Cl (stereo not given)
inactive: [1] | [2] | [3] | [4] | [5] | [6] | [7] | [8] | [9] | [10] | [11] | [12] | [13] | [14] | [16] | [17] | [18] | [19] | [20]
active: [15] 31 µM and 25.6 µM | [19] 36.7 µM

OCc1ccco1
inactive: [1] | [2] | [3] | [4] | [5] | [6] | [7] | [8] | [9] | [10] | [11] | [12] | [13] | [14] | [16] | [17] | [18] | [19] | [20]
active: [15] 29.6 µM

ClC(Cl)=C(Cl)C(Cl)=C(Cl)Cl
inactive: [1] | [2] | [4] | [5] | [6] | [8] | [9] | [10] | [13] | [14] | [16] | [17] | [19]
active: [3] 1.52 µM | [7] 0.0235 µM | [11] 20 µM | [12] 20 µM | [15] 29.4 µM | [18] 20 µM | [20] 32 µM

CN(C)N=O
inactive: [1] | [2] | [3] | [4] | [5] | [6] | [7] | [8] | [9] | [10] | [11] | [12] | [13] | [14] | [15] | [16] | [17] | [18] | [19] | [20]

CCCCCCCCc1ccc(O)cc1
active: [1] 20.1 µM | [2] 27.8 µM | [3] 31.5 µM | [4] 31.2 µM | [5] 36.1 µM | [6] 30.9 µM | [7] 34.6 µM | [8] 28.7 µM | [9] 25.8 µM | [10] 39.1 µM | [11] 33.9 µM | [12] 20.1 µM | [14] 36 µM | [15] 7.67 µM | [16] 32.9 µM | [17] 26.4 µM | [18] 33.3 µM | [19] 34.8 µM | [20] 31.9 µM
inactive: [13]

CC(C)CCCCCCOC(=O)c1ccccc1C(=O)OCCCCCCC(C)C
active: [8] 0.0332 µM
inactive: [1] | [2] | [3] | [4] | [5] | [6] | [7] | [9] | [10] | [11] | [12] | [13] | [14] | [15] | [16] | [17] | [18] | [19] | [20]

CCOP(=S)(OCC)SCCS(=O)(=O)CC
inactive: [1] | [2] | [3] | [4] | [5] | [6] | [7] | [8] | [9] | [10] | [11] | [12] | [13] | [14] | [15] | [16] | [17] | [18] | [19] | [20]

O=Cc1cccc(Oc2ccccc2)c1
inactive: [1] | [2] | [3] | [4] | [5] | [6] | [7] | [8] | [9] | [10] | [11] | [12] | [13] | [14] | [15] | [16] | [17] | [18] | [19] | [20]

O=c1[nH]c(=O)[nH]c(=O)[nH]1
inactive: [1] | [2] | [3] | [4] | [5] | [6] | [7] | [8] | [9] | [10] | [11] | [12] | [13] | [14] | [15] | [16] | [17] | [18] | [19] | [20]
